Screening data from PubChem BioAssay.
T cruzi growth-1 = T. cruzi intracellular proliferation inhibitors, primary screen, cell-based, beta-gal Tulahuen parasites, NIH3T3 host, luminescence; AID 624255, 2012; inhibition, % at 8.34 µM; hit rate 5.9% among 77,000; T. cruzi beta-gal in NIH3T3, GalScreen luminescence, 90 h;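 active = mean inhibition above about 93%, with at least 55% of replicates each passing it, limit read from the data, passing the limit was not always enough; inconclusive = only one of those two conditions holds; inactive = neither condition holds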
Pf Dd2 growth = P. falciparum Dd2 growth inhibitors, primary screen, SYBR Green fluorescence, single dose replicates. 72 h; stronger effect = lower value. hit rate 2.3% among 94,000. activity change, % at 10 µM; in the data active = activity change below about -80%; inconclusive = no clear call, values can overlap the other calls
C diff HTS = C. difficile growth inhibitors, primary screen, HTS | AID 1259249, 2017 | growth activity, negative = inhibition, % at 16 µg/mL (by protocol) | Clostridium difficile clinical isolate growth, OD600, 24 h; stronger effect = lower value | hit rate 0.25% among 86,000;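 active = mean growth activity at or below -80% and every replicate also at or below -80%; inconclusive = mean at or below -80% but some replicate above -80%; inactive = mean growth activity above -80%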
T cruzi growth-2 = T. cruzi intracellular proliferation inhibitors, confirmation, cell-based, NIH3T3 host, beta-gal parasite, luminescence, cherry-pick | shares compounds with T cruzi growth-1 | T. cruzi beta-gal in NIH3T3, GalScreen luminescence, 90 h | inhibition, % at 8.35 µM | hit rate 72% among 5,600 | AID 651739, 2012;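 active = mean replicate inhibition above about 95% and at least 55% of replicates individually reaching it, limit read from the data; inconclusive = only one of the two criteria is met; inactive = neither criterion is met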
T cruzi growth-3 = inhibitors of intracellular T. cruzi replication, confirmation, NIH3T3 host cells, beta-gal parasites, cherry-pick, set 2 | hit rate 21% among 5,600 | shares compounds with T cruzi growth-1 | inhibition, % at 2.09 µM | T. cruzi beta-gal in NIH3T3, GalScreen luminescence, 90 h;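 active = mean inhibition above about 95%, with at least 55% of replicates also reaching it, limit read from the data; inconclusive = meets just one of the two conditions; inactive = meets neither condition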
3T3 cytotox = cytotoxicity in mouse NIH/3T3 fibroblasts, confirmation, cytotoxicity control for T. cruzi proliferation inhibitor project, cell-based, cherry-pick, single point; shares compounds with T cruzi growth-1; NIH/3T3 viability, CellTiter-Glo ATP luminescence, 90 h; cytotoxicity (signal decrease), % at 8.35 µM; hit rate 14% among 5,600;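 active = mean signal decrease across replicates above about 35% based on untreated-well scatter, with enough replicates individually passing, limit read from the data; inconclusive = no rule stated though some were filed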
3T3 cytotox 2 = NIH/3T3 fibroblast cytotoxicity, confirmation, cytotoxicity control, cell-based, cherry-pick, single point, set 2 | shares compounds with T cruzi growth-1 | NIH/3T3 viability, CellTiter-Glo ATP luminescence, 90 h | inhibition, % at 24.9 µM | hit rate 56% among 5,600 | AID 651744, 2012;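 active = mean loss of cell viability signal at or above a set limit, and enough replicates individually reaching it; inconclusive = meets only the mean limit or only the replicate share; inactive = meets neither condition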
Numbers stand for hits; i = inactive; ? = inconclusive; nt = not tested or not shown. Compounds with a hit are over-represented: about 6.8% of the library has one in this group of screens.

SMILES | T cruzi growth-1 | Pf Dd2 growth | C diff HTS | T cruzi growth-2 | T cruzi growth-3 | 3T3 cytotox | 3T3 cytotox 2
C[C@H](NC(=O)C[C@H]1C[C@H]2c3cc(NC(=O)c4cccnc4)ccc3O[C@H]2[C@@H](CO)O1)c1ccccc1 | i | i | nt | nt | nt | nt | nt
COc1ccc(NC(=O)Nc2ccc3c(c2)C(=O)N([C@H](C)CO)C[C@H](C)[C@H](CN(C)S(=O)(=O)c2ccc(F)cc2)OCCCC[C@@H](C)O3)cc1 | i | ? | i | nt | nt | nt | nt
C/C=C/c1ccc([C@@H]2[C@H](CO)N3CCCCN(C(=O)Nc4ccc(OC)cc4)C[C@@H]23)cc1 | i | i | i | nt | nt | nt | nt
Cc1cccc(S(=O)(=O)N2C[C@H](O)COC[C@H]3O[C@H](CC(=O)Nc4ccc(-c5ccccc5)cc4)CC[C@@H]32)c1 | ? | i | i | 104.3 | i | i | 99.4
C[C@@H]1CCCCO[C@H](CN(C)Cc2ccc(C(=O)O)cc2)[C@H](C)CN([C@@H](C)CO)C(=O)c2cc(NS(C)(=O)=O)ccc2O1 | i | i | i | nt | nt | nt | nt
COc1ccccc1S(=O)(=O)N1C[C@@H]2N[C@H](C1)C2c1ccc(-c2ccccc2C)cc1 (stereo not given in full) | nt | i | i | nt | nt | nt | nt
C[C@@H]1CCCCO[C@H](CN(C)C(=O)c2ccccc2)[C@@H](C)CN([C@@H](C)CO)C(=O)c2cc(NC(=O)Nc3ccc4c(c3)OCO4)ccc2O1 | i | -81 | i | nt | nt | nt | nt
COCc1cn(CC[C@@H]2CC[C@H](NC(=O)Nc3ccc(C(F)(F)F)cc3)[C@H](CO)O2)nn1 | i | i | i | nt | nt | nt | nt
COc1ccc(C#Cc2ccc([C@H]3[C@@H](CO)N4CCCCN(C(=O)Nc5cccc(F)c5)C[C@@H]34)cc2)cc1 | 112 | i | i | 101 | 109 | i | i
C[C@H]1CN([C@@H](C)CO)C(=O)c2cc(NS(=O)(=O)c3ccc(Cl)cc3)ccc2O[C@@H]1CN(C)C | nt | i | i | nt | nt | nt | nt
O=S(=O)(c1ccc(F)cc1)N1CCCCN2[C@H](CO)[C@H](c3ccc(-c4ccccc4F)cc3)[C@@H]2C1 | 110.6 | i | i | 104.3 | i | i | 93.6
C[C@H](NC(=O)C[C@@H]1C[C@H]2c3cc(NC(=O)Nc4ccc(C(F)(F)F)cc4)ccc3O[C@H]2[C@@H](CO)O1)c1ccccc1 | i | i | i | nt | nt | nt | nt
COCC(=O)N(C[C@H]1N[C@H](CO)[C@@H]1c1ccc(-c2ccccc2)cc1)C(C)C | i | i | i | nt | nt | nt | nt
CC(C)NC(=O)N(C)C[C@H]1Oc2ccc(NS(=O)(=O)c3ccc(F)cc3)cc2CC(=O)N([C@@H](C)CO)C[C@H]1C | i | i | i | nt | nt | nt | nt
C[C@H](CO)N1C[C@H](C)[C@H](CN(C)C(=O)Nc2ccccc2)Oc2c(NC(=O)Nc3cccc4ccccc34)cccc2C1=O | 110.0 | i | i | 107.3 | i | i | 41.4
CC(C)CC#Cc1ccc2c(c1)O[C@H](CN(C)Cc1cccc(F)c1)[C@@H](C)CN([C@H](C)CO)S2(=O)=O | i | i | i | nt | nt | nt | nt
C[C@@H]1CN([C@H](C)CO)S(=O)(=O)c2ccc(C3=CCCCC3)cc2O[C@H]1CN(C)Cc1ccncc1 | 118.5 | i | i | i | 98.5 | 66.6 | 104.1
C[C@H]1CCCCO[C@@H](CN(C)C(=O)Nc2ccc(C(F)(F)F)cc2)[C@@H](C)CN([C@@H](C)CO)C(=O)c2cc(NC(=O)CCC(F)(F)F)ccc2O1 | ? | i | i | 99.2 | 110.3 | i | i
CN(C)CC#Cc1ccc([C@@H]2[C@H](C#N)N[C@@H]2CO)cc1 | i | i | i | nt | nt | nt | nt
Cc1ccccc1S(=O)(=O)N1CC[C@H]2[C@H](CO)Nc3ccc(-c4ccc(C#N)cc4)cc3[C@H]21 | 115.4 | i | i | 107.5 | i | 51.9 | 69.5
Cc1noc(C)c1S(=O)(=O)N(C)C[C@H]1OCCCC[C@H](C)Oc2ccc(N(C)C)cc2C(=O)N([C@H](C)CO)C[C@@H]1C | i | nt | i | nt | nt | nt | nt
COc1ccccc1NC(=O)N1CC[C@@H]2[C@H]1c1cc(-c3ccc(F)cc3)ccc1N(C)[C@@H]2CO | 112 | i | i | 98 | 107 | i | 34
